Screening results from PubChem.
This is a sample that favours compounds with a hit; in the whole collection about 6.2% have one here.
FMDV inh – High Throughput Screening for Foot and Mouth Disease Virus Antivirals | FMDV antiviral cell-based qHTS | Potency, µM (series often up to 57.9 µM), without a hit: at the highest dose activity change, negative = inhibition, most hits filed as inhibitors | 1.2% of 410,000 active; calls by dose curve; tested in HEK293T cells; further: read-out not given here; potency means the concentration at half of the fitted maximal effect; nearly all actives have a fitted effect of over 45% in size
Marburg entry inh – qHTS for inhibitors of binding or entry into cells for Marburg Virus; 1.8% of 300,000 active; AID 540276, 2011; Potency, µM (series often up to 37.8 µM), inactives show top-dose activity change, negative = inhibition, usual class: inhibitors; Marburg virus pseudotyped entry inhibition, cell reporter; calls by dose curve; tested in HEK293 cells; further: potency means the concentration at half of the fitted maximal effect
LASV entry inh – qHTS for Inhibitors of binding or entry into cells for Lassa Virus; Lassa virus pseudotype entry inhibition, cell reporter; Potency, µM (series often up to 37.9 µM), without a hit: at the top dose activity change, negative = inhibition, actives largely listed as inhibitors; 1.2% of 300,000 active; calls by dose curve; tested in HEK293 cells; further: potency means the concentration at half of the fitted maximal effect; nearly all actives have a fitted effect of over 50% in size
HCMV antiviral – qHTS Assay for inhibitors of the human cytomegalovirus (HCMV). activity change, negative = inhibition, % at 57.5 µM. 4.5% of 410,000 active. HFF cells, HCMV-luciferase reporter, 72 h; stronger effect = lower value; in the data active means activity change below about -60%; inconclusive means no clear call, values can overlap the other calls; inactive means above about -39%
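Steps: HFFs plated, 16 h 37C; compounds added; HCMV-luciferase added to MOI 1 PFU/cell; 72 h 37C; OneGlo reagent, 5 min room temperature; luminescence read, normalized to controls.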
The depositor's hits bear a star; ? = inconclusive; · = no result given; [ ] = another dose, or the depositor's remark. On the % scale 0 is the no-effect control and ±100 the full control effect.

SMILES	FMDV inh	Marburg entry inh	LASV entry inh	HCMV antiviral
CC(C)c1nnc(NC(=O)CC(=O)Nc2ccccc2C(=O)O)s1	-34%	?	6.3µM*	-28
COc1ccc(CN(C)S(=O)(=O)c2nnc(NC(=O)c3ccccc3)s2)cc1OC	-19%	14%[46.1 µM]	?	35
O=C(Nc1nc(-c2ccc(S(=O)(=O)N3CCOCC3)cc2)cs1)c1ccccc1	14µM*	4µM*	?	-91*
Cc1cc2c(c(=O)o1)[C@H](Cc1ccccc1)C(C#N)=C(N)O2	·	19%[46.1 µM]	·	·
O=C(N/N=C/C(Br)=C\c1ccccc1)c1n[nH]c2c1CCC2	4%	?	?	-79*
COc1ccc(-c2nc(SCC(=O)Nc3ccc4c(c3)OCO4)c(-c3ccc(OC)cc3)[nH]2)cc1	-7%	7%[46.1 µM]	0%[46.1 µM]	-90*
CCN(CC)S(=O)(=O)c1cc(NC(=O)C2CCN(c3ncnc4sc(C)c(C)c34)CC2)ccc1Cl	8.9µM*	3.5µM*	?	-82*
Cn1c(=O)c2c(nc(Br)n2C)n(C)c1=O	-3%	14%	-3%	15
Cc1c(C(=O)Nc2ccncc2)sc2nc(-c3ccccc3)cn12	20µM*	·	·	-36
CCOc1ccc(NC(=O)COc2ccc(C(=O)NCCc3ccccc3)cc2)cc1	-5%	-26%	?	-81*
Cc1cc(C(=O)c2ccccc2)c(NC(=O)CCl)s1	?	1µM*	-16%	53
COc1ccc(/C=C/c2cc(C(=O)O)c3ccccc3n2)cc1	2.8µM*	?	?	-6
NC(=O)c1ccc(NC(=O)CN2CCN(c3ccc(Cl)cc3)CC2)cc1	-3%	·	·	-14
O=C(O)c1cccc(N2C(=O)c3cc4cccc(Br)c4cc3C2=O)c1	-9%	-1%[46.1 µM]	18%[46.1 µM]	-21
CCCSc1nnc(Sc2nnnn2-c2ccccc2)s1	?	?	?	-78*
Cc1sc2nc(CN(C(=O)c3cccs3)C3CCCC3)[nH]c(=O)c2c1C	?	?	-7%	-34
O=C(O)c1ccc(Nc2nc3c(s2)CCCC3)cc1	10µM*	·	·	?
CCOC(=O)c1c(NC(=O)CN2CCCCC2)sc2c1CCN(C(=O)OCC)C2	·	?	?	-60*
CC(C)(C)c1ccc(OCC(O)CN2CCc3ccccc3C2)cc1 (stereo not given)	-15%	·	·	-63*
CN1CCCN(C(=O)c2ccc(Br)s2)CC1	-26%	·	·	2
O=C(c1ccc(Cl)c(S(=O)(=O)N2CCCCCC2)c1)N1CCN(CCO)CC1	-16%	0%	14%	7
OC1c2cc(Br)ccc2N=C2CCCN21 (stereo not given)	?	·	·	-100*
COc1ccc(-c2cc(C(F)(F)F)nc(S(=O)(=O)CCCC(=O)Nc3cccc(O)c3)n2)cc1OC	20µM*	?	?	-99*
CN1C(=O)/C(=C\c2ccc(Br)s2)C(=O)NC1=S	32µM*	?	0%[46.1 µM]	-1
CN(C)c1ccc(CN(Cc2ccco2)C(=O)c2ccc(C(C)(C)C)cc2)cc1	6%	-1%[46.1 µM]	?	-5
SMILES	FMDV inh	Marburg entry inh	LASV entry inh	HCMV antiviral
COc1cc(NC(=O)CSc2ccc(-c3ccccn3)nn2)cc(OC)c1	0%	?	?	?
COC(=O)c1cccc(Oc2cccc(C(F)(F)F)c2)n1	-6%	·	·	19
COc1ccc(Nc2nc(N)c([N+](=O)[O-])c(N3CCN(C)CC3)n2)cc1	-9%	·	·	58
CCCOc1nc2c(c(=O)n(C)c(=O)n2C)n1Cc1cccc2ccccc12	·	?	-19%	-91*
CCOC(=O)C1CCCN(c2ncnc3c2cnn3-c2cccc(C)c2)C1 (stereo not given)	?	27%	-1%	3
Cc1ccc(S(=O)(=O)N2CCN(c3cc4c(cc3[N+](=O)[O-])n(C)c(=O)n4C)CC2)cc1	·	23µM*	?	-18
COc1cccc(-c2c(-c3cc(OC)cc(OC)c3)n(C)c3ccc(-c4cnc(OC)nc4)cc23)c1	?	-1%	·	?
COC(=O)N/N=C(C)\C=C\c1ccco1	43%	9%	16%	0
CCN1CCN(c2ncc(C(=O)Nc3ccccc3C(=O)OC)c3ccccc23)CC1	-17%	13µM*	?	-7
Cc1ccc(Cl)cc1N1CCN(C(=O)c2noc(C)c2[N+](=O)[O-])CC1	4%	·	·	-105*
Fc1ccc(Nc2nnc(C(F)(F)F)s2)cc1Cl	0%	?	?	-98*
COc1ccc2cc(Br)ccc2c1CC(=O)NCCCN1CCOCC1	-11%	?	0%[46.1 µM]	-19
COc1ccc(C(=O)N2CCN(c3ccc(NC(=O)c4cccs4)cc3)CC2)cc1	?	-24%	1%	-68*
C=CC(=O)NCc1ccc(-c2csnn2)cc1	12%	-3%	24%	-21
CC(C)CNC(=O)c1ccc(COc2ccc(Cl)cc2Cl)o1	0%	-17%	11µM*	-14
Cc1cccc(CNC(=O)c2sc(=O)n(Cc3ccc(S(C)(=O)=O)cc3)c2C)c1	-28%	·	·	-69*
COCC(C)OC(=O)/C(C#N)=C\c1coc2ccc(C)cc2c1=O (stereo not given)	?	0%	1%	8
COCCn1c(SCC(=O)N2CCCC2=O)nc2sc(C)c(C)c2c1=O	-9%	0%[46.1 µM]	4%	-6
O=C(CCl)Nc1cccc(-c2cnc3ccccc3n2)c1	25µM*	?	?	-98*
CCOC(=O)c1cccc(NC(=O)C2CCN(S(=O)(=O)c3cccs3)CC2)c1	25µM*	?	?	-18
CCOC(=O)c1c(-c2ccccc2)csc1NC(=O)/C(C#N)=C/c1ccc(OC)c(OC)c1	0%	-10%	10%	28
CCOc1cc(/C=N/N=C(N)N)ccc1OCc1ccc(Cl)cc1	-21%	?	?	-24
CC[C@@H]1Cc2[nH][nH]c(=O)c2[C@@H](c2ccc(F)cc2)O1	-15%	·	·	-17
CCn1c(=N)n(CCOc2ccc(Br)cc2)c2ccccc21	?	·	-31%[46.1 µM]	-101*
O=c1cc(O)c2ccc(O)cc2o1	-9%	·	·	13
SMILES	FMDV inh	Marburg entry inh	LASV entry inh	HCMV antiviral
Cc1cccc(-n2c(=O)c3c4c(sc3n3c(=S)[nH]nc23)CCC4)c1	17%	5%[46.1 µM]	-2%[46.1 µM]	-30
Cc1ccc(NC(=O)c2cc(C)n(-c3ccccc3)c2C)cc1	?	2.2µM*	2.8µM*	-93*
Cc1ccc(OCc2cc(C(=O)N(C)CCc3ccccn3)no2)cc1C	6%	·	·	-4
O=c1c(-c2ccccc2)coc2c(CN3CCCCC3)c(O)ccc12	-15%	·	·	-25
COc1ccc(N(C(=O)CCC(=O)Nc2cc(C)on2)C(C(=O)NC2CCCC2)c2ccco2)cc1 (stereo not given)	25%	-2%[46.1 µM]	2%	-35
Cc1nnc(NC(=O)c2cccc(S(=O)(=O)N3CCN(C)CC3)c2)s1	-1%	-10%	12%	0
Cc1cc(C(C)(C)C)cc(C)c1C[n+]1ccc2ccccc2c1	?	·	·	-96*
CCOc1ccc(NC(=O)c2ccc(NC(=O)COC(=O)Cc3ccccc3)cc2)cc1	9%	?	2%	62
CCc1ccc(NC(=O)CSc2nc3n[nH]c(C)c3c(=N)n2-c2ccccc2C)cc1	0%	·	?	?
CCCCNc1c(-c2cccc(-c3ccc(OC)cc3)c2)nc2ccc(C)cn12	28µM*	·	·	3
O=C(COC(=O)/C=C/c1ccc([N+](=O)[O-])cc1)NCc1ccccc1	-11%	0%	7%	-28
